The results in this text go back to PubChem BioAssay (NCATS).

Structures are written as SMILES. “And” between values parts separate entries of the source, which are not always exact repeats. Identical values can stand only once. A number with no mark means an inactive call. Inconclusive results are not listed. The source made the active and inactive calls. Calls follow the shape of the dose curve; as a rule, active = well fitted curve in the direction sought with a large enough effect; inconclusive = small, poorly fitted or top-dose-only effect, or another doubt; inactive = no such curve, though single readings can be large; an effect the other way counts as inactive or inconclusive.

Assay [1] relates to Zika virus NS2B-NS3 protease (linked construct). In words: Primary screen NINDS Rhodamine qHTS for Zika virus inhibitors (AID 1347160). Also: nearly all actives have a fitted effect of over 55% in size. A digest of the protocol:
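Rhodamine110-peptide cleavage (1.5 µM substrate) by 25 nM linked NS2B-NS3 enzyme at pH 8.0 (Tris, Tween 20), after 15 min RT preincubation with compounds; 15-min fluorescence change normalized to controls and Hill-fitted.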
On the technique in general: Quantitative high-throughput screening tests each substance at several concentrations.

The target in assay [2] is Calcium and integrin-binding protein 1 (Homo sapiens) (UniProt Q99828). Description: Primary qHTS for Identification of Calcium Integrin Binding Protein 1 (CIB1) Competitor (AID 1508620).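 Also: GST tagged CIB1 binding a fluorescein labelled alphaIIb integrin peptide tracer; top concentration of the series differs between compounds.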 A digest of the protocol: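 Fluorescence polarization competition: CIB1-GST (1 uM final) preincubated with compound 15 min at room temperature, then FITC-labeled alphaIIb peptide (100 nM final) added for another 15 min. Polarization read at Ex 480/Em 540.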
Calcium and integrin-binding protein 1 (Homo sapiens), sequence (Q99828 whole entry, looked up): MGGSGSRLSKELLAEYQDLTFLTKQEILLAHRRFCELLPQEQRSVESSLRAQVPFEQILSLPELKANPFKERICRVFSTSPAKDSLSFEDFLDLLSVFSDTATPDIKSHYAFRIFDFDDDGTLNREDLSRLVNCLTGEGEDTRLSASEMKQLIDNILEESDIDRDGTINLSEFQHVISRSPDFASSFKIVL

Assay [3] in a line: Primary qHTS for inhibitors of nuclear receptor binding SET domain protein 2 (NSD2) in an isogenic RCH-ACV NSD2 p.E1099K mutant (9B) (AID 1645876). Also: nearly all actives have a fitted effect of over 70% in size. Also: potency is read from the fitted curve at half-maximal effect.
Assay [4] is described as follows: Primary qHTS for inhibitors of nuclear receptor binding SET domain protein 2 (NSD2) in an RCH-ACV wild type WT cells (2C) (AID 1645877). Also: nearly all actives have a fitted effect of over 70% in size. Also: potency is read from the fitted curve at half-maximal effect.
The target of assay [5] is Glutathione peroxidase 1 (Homo sapiens) (UniProt P07203). In words: Primary qHTS Assay for Inhibitors of Recombinant Selenoprotein Glutathione Peroxidase 1 (GPX1) (AID 1845191). Also: nearly all actives have a fitted effect of over 65% in size. A digest of the protocol:
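GPX1 10 nM, GR 100 nM, GSH 1 mM, NADPH 0.5 mM, CHP 0.5 mM (final). 30-min cpd preincubation, RT. Ex340/Em450 read t=0, t=15 min.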

Assay [6] deals with Phospholipid hydroperoxide glutathione peroxidase GPX4 (Homo sapiens) (UniProt P36969). Description: Primary qHTS Assay for Inhibitors of Recombinant Selenoprotein Glutathione Peroxidase 4 (GPX4) (AID 1845192). Also: nearly all actives have a fitted effect of over 65% in size. Particulars: outcome: dose series up to 50 µM unless noted. A digest of the protocol: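 qHTS, GR-coupled: GPX4 200 nM + cpd 30 min RT → GSH 1 mM, NADPH 0.5 mM, GR 100 nM → CHP 0.5 mM start; fluor 340/450 at t0 and t15 min; no-enzyme wells as control.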
Phospholipid hydroperoxide glutathione peroxidase GPX4 (Homo sapiens), sequence (P36969 whole entry, looked up): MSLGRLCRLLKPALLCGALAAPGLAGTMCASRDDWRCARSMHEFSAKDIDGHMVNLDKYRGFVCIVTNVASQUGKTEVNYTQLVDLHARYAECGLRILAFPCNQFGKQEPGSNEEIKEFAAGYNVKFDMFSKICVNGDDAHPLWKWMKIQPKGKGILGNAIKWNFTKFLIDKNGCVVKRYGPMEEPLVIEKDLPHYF

The target of assay [7] is Luciferin 4-monooxygenase (Photinus pyralis) (UniProt P08659). Description: Primary firefly luciferase (FLuc) qHTS assay for identification of artifact compounds. (AID 1845220). Also: nearly all actives have a fitted effect of over 60% in size. The method, boiled down: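 In this counter-screen for luciferase artifacts, test compounds met substrate (10 uM each luciferin and ATP) before 10 nM enzyme started the reaction. Light output was measured 5 min later.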

Assay [8] in a line: Primary fluorescence-based thiol-reactive (MSTI) qHTS assay for identification of artifact compounds. (AID 1845221). Also: nearly all actives have a fitted effect of over 65% in size. Also: potency is read from the fitted curve at half-maximal effect. A digest of the protocol:
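qHTS titration of compound; 4 uM MSTI, PBS pH 7.4, 2% DMSO; 1 h RT, dark; fluorescence 525/598 nm; normalized to Acetyl-MSTI and MSTI; 4-parameter Hill fit.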

A short description of assay [9]: Primary redox qHTS assay for identification of artifact compounds. (AID 1845223). The method, boiled down: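 Redox-cycling detection via DTT (250 uM final) oxidation coupled to Amplex Red (25 uM)/HRP (250 mU/mL) in HBSS. 15 min preincubation plus 30 min after DTT, room temperature. Ex/Em 525/598 nm; 4-parameter Hill fit against DMSO and 10 uM DA3003.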
Another assay deals with C33A. Description: Primary qHTS to identify gynecologic anti-cancer compounds using libraries of approved drugs and bioactive compounds (AID 1345084). Also: nearly all actives have a fitted effect of over 55% in size. Particulars: Gynecologic cancer cell panel viability, ATPlite luminescence, 48 h; series mostly up to 57.5 µM. The method, boiled down: (§1)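 Cells, 1,000 per well, were allowed to settle for 16 h at 37 C before compound addition. Five concentrations were tested for 48 h, and viability was read by ATPlite luminescence after 15 min at room temperature.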

The next assay concerns CAOV3. Described as above. The following applies: Gynecologic cancer cell panel viability, ATPlite luminescence, 48 h; series mostly up to 57.5 µM. The method, boiled down:
as §1
(ATP-based viability assays read luminescence as a measure of living cells.)

The test system of another assay is CASKI. The description is as above. The following applies: Gynecologic cancer cell panel viability, ATPlite luminescence, 48 h; series mostly up to 57.5 µM. The method, boiled down:
as §1

Another assay concerns Es-2. The description is as above. Particulars: Gynecologic cancer cell panel viability, ATPlite luminescence, 48 h; series mostly up to 57.5 µM. A digest of the protocol: as §1
The next assay has as its system Hek293T. The assay is described as above. The following applies: Gynecologic cancer cell panel viability, ATPlite luminescence, 48 h, control line for the selectivity index; series mostly up to 57.5 µM. A digest of the protocol:
as §1

The subject of a further assay is Tov-21-G. The assay is described as above. The following applies: Gynecologic cancer cell panel viability, ATPlite luminescence, 48 h; series mostly up to 57.5 µM. A digest of the protocol: as §1
The test system of another assay is Tov112D. The assay is described as above. Particulars: Gynecologic cancer cell panel viability, ATPlite luminescence, 48 h; series mostly up to 57.5 µM. The method, boiled down: as §1
Assay [10] deals with Nanoluciferase (engineered Oplophorus gracilirostris luciferase). In words: Primary Nanoluciferase (NLuc) qHTS assay for identification of artifact compounds. (AID 1845222).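 Also: NLuc secreted into diluted conditioned medium of S16 cells.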 A digest of the protocol:
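Using secreted nanoluciferase in S16 culture medium (0.22 um filtered, 1:55 dilution), compounds were preincubated 15 min at RT. Signal was generated with Nano-Glo reagent (1:100) over 5 min.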

The test system of the next assay is HeLa. In words: Primary qHTS to identify gynecologic anti-cancer compounds using libraries of approved drugs and bioactive compounds (AID 1345084). Also: nearly all actives have a fitted effect of over 55% in size. The following applies: Gynecologic cancer cell panel viability, ATPlite luminescence, 48 h; series mostly up to 57.5 µM. A digest of the protocol: as §1
Another assay has as its system JEG-3. Described as above. Particulars: Gynecologic cancer cell panel viability, ATPlite luminescence, 48 h; series mostly up to 57.5 µM. The method, boiled down:
as §1

The subject of a further assay is OV90. Described as above. Particulars: Gynecologic cancer cell panel viability, ATPlite luminescence, 48 h; series mostly up to 57.5 µM. The method, boiled down:
as §1

Glutathione peroxidase 1 (Homo sapiens), sequence (P07203 whole entry, looked up): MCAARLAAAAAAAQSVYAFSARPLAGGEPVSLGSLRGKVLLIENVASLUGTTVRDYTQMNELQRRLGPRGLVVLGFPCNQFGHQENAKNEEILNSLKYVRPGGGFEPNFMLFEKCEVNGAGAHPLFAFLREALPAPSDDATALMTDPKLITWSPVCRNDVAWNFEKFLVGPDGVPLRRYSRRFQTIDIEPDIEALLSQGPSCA

`Cn1nccc1Nc1nccc(-c2ccn([C@H](CO)c3ccc(Cl)c(F)c3)c(=O)c2)n1`: the Potency result in [1], in assay [5], in assay [6], in assay [7], in assay [8] and in [9] was “inactive” throughout. The Potency result in the assay with C33A, in the assay with CAOV3, in the assay on CASKI, with Es-2, in the assay on Hek293T and in the assay on Tov-21-G was “inactive” each time. For the same molecule, the Potency entry in the assay with Tov112D was “inactive”. The outcome in assay [2] was inactive. Moreover, the Potency in assay [3] is 7.28 µM (active) and 7.42 µM (active); in assay [4] it was 10.3 µM (active) and 8.33 µM (active).

As for `C=C(C(=O)O)C1CC2=C(C)C(=O)CC2C(C)CC1O` (configuration not stated), the Potency result (in assay [1]; in assay [5]; in assay [7]; in assay [10]; in assay [9]; with C33A) was “inactive” each time. In addition, the Potency entry in the assay with CAOV3, in the assay on CASKI, in the assay on HeLa and with Tov112D was “inactive” each time. Further, in assay [2], the outcome was inactive. In addition, the Potency in assay [3] is 11.5 µM (active); in [4], 5.78 µM (active); in assay [8], 26.7 µM (active).

As for `Nc1ccc(N)c([N+](=O)[O-])c1`, the Potency result in the assay with C33A, with CAOV3, in the assay with CASKI, with Es-2, in the assay with HeLa and in the assay on Hek293T was “inactive” in each case. The Potency result with JEG-3, with Tov-21-G and in the assay on Tov112D was “inactive” each time.

On to `O=C(Nc1cccc(C(F)(F)F)c1)c1ccccc1NCc1ccncc1`, for which the Potency entry (in [1]; in assay [7]; in [8]; in [10]; in [9]; in the assay with C33A) was “inactive” in each case. Besides, the Potency result in the assay with CAOV3, in the assay with CASKI, in the assay on HeLa, in the assay with JEG-3, in the assay with OV90 and with Tov-21-G was “inactive” throughout.

As to `CCC(=O)Nc1cccc(Oc2nc(Nc3ccc(N4CCN(C)CC4)cc3OC)ncc2Cl)c1`, the Potency result (in assay [1]; in [6]; in assay [7]; in [10]; in the assay with C33A; with CASKI) was “inactive” throughout. Besides, the Potency entry in the assay on Es-2, with HeLa, in the assay on Hek293T, in the assay on JEG-3, with OV90 and in the assay on Tov112D was “inactive” throughout. Moreover, the results for the Potency in assay [3], in assay [4] and in assay [8] were 16.3 µM (active), 14.5 µM (active) and 1.89 µM (active), respectively.

Take `CC1(C)SC2C(NC(=O)[C@H](NC(=O)N3CCNC3=O)c3ccccc3)C(=O)N2C1C(=O)O` (some centres not stated): the result in assay [2] was inactive. In addition, the Potency entry in assay [3], in assay [4], in assay [5], in assay [6], in [7] and in [8] was “inactive” in each case. Besides, the Potency result (in [10]; in the assay on C33A; in the assay on CAOV3; in the assay on CASKI; in the assay with Es-2; in the assay on HeLa) was “inactive” throughout. The Potency entry with Hek293T, in the assay on JEG-3, with OV90, in the assay on Tov-21-G and in the assay with Tov112D was “inactive” in each case.

`COc1ccc(-c2nc(-c3cc(C(F)(F)F)cc(C(F)(F)F)c3)n(Cc3ccc(C(N)=O)cc3)c2-c2ccc(OC)cc2)cc1`: the outcome in assay [2] was inactive. Also, the Potency entry in assay [3], in [4], in assay [5], in assay [6], in assay [7] and in [8] was “inactive” throughout. Moreover, the Potency entry (in assay [10]; in assay [9]; in the assay on C33A; in the assay on CAOV3; with CASKI; in the assay with Es-2) was “inactive” in each case. In addition, the Potency result with HeLa, in the assay on JEG-3, in the assay on OV90, with Tov-21-G and with Tov112D was “inactive” in each case.
